# Measured values from PubChem BioAssay.
# Active and inactive are the calls of the source. Unless noted, no rule for the calls is given here.
# Tests used:
# [1] = tested on: Wnt5a (protein binding on small-molecule microarray); test: small molecules binding Wnt5a protein – biophysical, small-molecule microarray, 635/667 nm fluorescence, primary screen (AID 1142); details: 635 nm fluorescence, higher = more signal;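 also: fluorescence read at 667 nm with signal to noise per printed feature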
# [2] = ATP-based viability of Huh7 replicon cells – cell-based, CellTiter-Glo luminescence, basal, 48 h, cytotoxicity control for HCV replication inhibitor project, primary screen (AID 1143); details: higher = more signal, called active from +8 up or from −8 down;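 also: Huh7 hepatoma cells carrying a hepatitis C replication reporter with no stimulus; test concentration not given here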
# [3] = Pseudomonas biofilm growth suppression – PAO1 strain, BacTiter-Glo luminescence, LB-PBS, primary screen (AID 1144); details: P. aeruginosa PAO1 biofilm, 12 h, higher = more signal
# [4] = basal CRE-LacZ reporter activity in PC12 – cell-based, unstimulated, primary screen (AID 1145); details: no forskolin, luminescence, 4.5 h, higher = more signal, called active from +8 up or from −8 down
# [5] = forskolin-driven CRE-LacZ activity in PC12 – cell-based, CRE-LacZ reporter, forskolin-stimulated, primary screen (AID 1146); details: luminescence, 4.5 h, higher = more signal, called active from +8 up or from −8 down;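 also: PC12 cells with 6xCRE LacZ reporter stimulated by forskolin 10 µM; beta-galactosidase reporter signal reflecting CREB driven transcription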
# [6] = molecular target: Streptavidin (Streptomyces avidinii) (UniProt P22629); test: compounds binding control protein streptavidin – biophysical, small-molecule microarray, 635/667 nm fluorescence, artefact control for SMM compound annotation, primary screen (AID 1147); details: higher = more signal;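 also: signal reflects streptavidin binding to arrayed compounds as a control protein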
# Sequence of Streptavidin (Streptomyces avidinii) (P22629 whole entry, looked up): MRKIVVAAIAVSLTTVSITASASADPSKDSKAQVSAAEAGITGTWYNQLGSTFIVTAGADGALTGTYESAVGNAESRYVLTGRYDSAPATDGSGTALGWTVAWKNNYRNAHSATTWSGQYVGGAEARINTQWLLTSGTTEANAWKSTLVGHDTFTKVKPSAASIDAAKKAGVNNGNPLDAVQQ
# [7] = probe aInhba binding on compound microarray – biochemical, small-molecule microarray, 635/667 nm fluorescence, primary screen (AID 1148); details: higher = more signal;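 also: score merges 667nm spot fluorescence with signal-to-noise for antibody binding to printed compounds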
# Torsin-1A (Homo sapiens) [8] = molecular target: Torsin-1A (Homo sapiens) (UniProt O14656); test: TOR1A wild-type binding on microarray – cell lysate, small-molecule microarray, lysate, 635/667 nm, primary screen (AID 1149); details: COS7 hTOR1A-WT lysate, 635 nm fluorescence, higher = more signal
# Sequence of Torsin-1A (Homo sapiens) (O14656 whole entry, looked up): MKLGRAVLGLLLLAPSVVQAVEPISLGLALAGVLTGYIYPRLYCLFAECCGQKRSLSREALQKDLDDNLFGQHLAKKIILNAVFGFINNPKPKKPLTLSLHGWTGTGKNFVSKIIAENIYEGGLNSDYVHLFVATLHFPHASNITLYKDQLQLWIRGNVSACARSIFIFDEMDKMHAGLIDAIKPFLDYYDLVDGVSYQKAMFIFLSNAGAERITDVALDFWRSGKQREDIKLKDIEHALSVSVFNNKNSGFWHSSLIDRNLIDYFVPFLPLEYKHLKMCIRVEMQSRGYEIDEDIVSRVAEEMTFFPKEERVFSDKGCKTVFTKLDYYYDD
# Torsin-1A (Homo sapiens) [9] = molecular target: Torsin-1A (Homo sapiens) (UniProt O14656); test: torsin A mutant lysate binding on microarrays – cell lysate, small-molecule microarray, COS7 lysate, 635/667 nm fluorescence, primary screen (AID 1150); details: COS7 hTOR1A mutant lysate, 635 nm fluorescence, higher = more signal;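 also: score pools 667 nm emission and signal to noise measuring lysate protein binding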
# [10] = tested on: Sonic hedgehog protein (Shh); test: Sonic hedgehog microarray binding compounds – biochemical, small-molecule microarray, 635/667 nm fluorescence, primary screen (AID 1151); details: 635 nm fluorescence, higher = more signal;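 also: Shh protein binding to compounds spotted on small-molecule microarray slides; score combines spot fluorescence intensity with signal-to-noise across triplicate slides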
# [11] = optical density shifts of acrAB sulA E. coli – strain DRC41, OD650, 48 h, E. coli filamentation inducer project, primary screen (AID 1152); details: higher = more signal, called active from +8 up or from −8 down;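 also: E. coli MC1000 strain DRC41 lacking acrAB efflux pump and sulA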
# [12] = probe aLefty1 binding on compound microarray – biochemical, small-molecule microarray, 635/667 nm fluorescence, primary screen (AID 1153); details: higher = more signal;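 also: score merges spot fluorescence with signal-to-noise ratio from the scanned slide images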
# [13] = plasmodial surface anion channel blockers, osmotic lysis – cell-based, P. falciparum Indochina, OD700, 1 h, primary screen (AID 1154); details: P. falciparum Indochina infected RBC osmotic lysis, higher = more signal, called active from +8 up or from −8 down
# [14] = plasmodial surface anion channel blockers, osmotic lysis – cell-based, P. falciparum Indochina, OD700, 2 h, primary screen (AID 1155);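 also: lysis reports solute entry through the parasite surface anion channel PSAC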; details: P. falciparum Indochina infected erythrocytes, higher = more signal, called active from +8 up or from −8 down
# [15] = changes in parasitized red cell lysis, either direction – P. falciparum Indochina, OD700, 3 h, PSAC antagonist project, primary screen (AID 1156); details: P. falciparum-infected erythrocytes, osmotic lysis, higher = more signal, called active from +8 up or from −8 down
# [16] = plasmodial surface anion channel blockers, osmotic lysis – cell-based, P. falciparum Indochina, OD700, 18 h, primary screen (AID 1157); details: P. falciparum Indochina infected erythrocytes, osmotic lysis OD700, 18 h; higher = more signal, called active from +8 up or from −8 down
# [17] = S6 kinase pathway phospho-S6 level changes – cell-based, A549, cytoblot, luminescence, serum-stimulated, primary screen (AID 1158); details: 5 h, higher = more signal;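 also: serum-stimulated A549 lung adenocarcinoma cells; signal is phosphorylated S6 detected by cytoblot immunostaining with HRP secondary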
# [18] = molecular target: NADPH oxidase 2 (Homo sapiens) (UniProt P04839); test: compounds shifting NOX2 Amplex Red fluorescence – cell-based, HEK293-NOX2, PMA-stimulated, NOX inhibitor project, primary screen (AID 1159); details: 45 min, higher = more signal, called active from +8 up or from −8 down; also: test concentration not given here
# Sequence of NADPH oxidase 2 (Homo sapiens) (P04839 whole entry, looked up): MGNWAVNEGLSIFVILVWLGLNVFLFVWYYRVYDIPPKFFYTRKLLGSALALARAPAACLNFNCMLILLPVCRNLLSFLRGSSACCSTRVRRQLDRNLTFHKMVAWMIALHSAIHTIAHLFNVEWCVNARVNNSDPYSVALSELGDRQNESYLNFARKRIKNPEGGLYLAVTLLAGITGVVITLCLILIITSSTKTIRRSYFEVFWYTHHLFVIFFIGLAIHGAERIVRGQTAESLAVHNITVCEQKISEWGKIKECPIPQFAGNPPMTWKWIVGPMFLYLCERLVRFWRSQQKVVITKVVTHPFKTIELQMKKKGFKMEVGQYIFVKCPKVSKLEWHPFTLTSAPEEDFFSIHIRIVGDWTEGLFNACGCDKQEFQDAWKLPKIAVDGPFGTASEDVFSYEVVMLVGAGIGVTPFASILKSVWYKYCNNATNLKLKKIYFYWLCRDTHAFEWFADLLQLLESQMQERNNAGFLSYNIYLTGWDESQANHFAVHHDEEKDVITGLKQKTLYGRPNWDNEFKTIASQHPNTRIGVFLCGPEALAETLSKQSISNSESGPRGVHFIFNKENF
# [19] = molecular target: NADPH oxidase 4 (Homo sapiens) (UniProt Q9NPH5); test: compounds shifting NOX4 Amplex Red fluorescence – cell-based, HEK293-NOX4, tetracycline-induced, NOX inhibitor project, primary screen (AID 1160); details: HEK293-NOX4, Amplex Red H2O2 fluorescence, 45 min; higher = more signal, called active from +8 up or from −8 down
# Sequence of NADPH oxidase 4 (Homo sapiens) (Q9NPH5 whole entry, looked up): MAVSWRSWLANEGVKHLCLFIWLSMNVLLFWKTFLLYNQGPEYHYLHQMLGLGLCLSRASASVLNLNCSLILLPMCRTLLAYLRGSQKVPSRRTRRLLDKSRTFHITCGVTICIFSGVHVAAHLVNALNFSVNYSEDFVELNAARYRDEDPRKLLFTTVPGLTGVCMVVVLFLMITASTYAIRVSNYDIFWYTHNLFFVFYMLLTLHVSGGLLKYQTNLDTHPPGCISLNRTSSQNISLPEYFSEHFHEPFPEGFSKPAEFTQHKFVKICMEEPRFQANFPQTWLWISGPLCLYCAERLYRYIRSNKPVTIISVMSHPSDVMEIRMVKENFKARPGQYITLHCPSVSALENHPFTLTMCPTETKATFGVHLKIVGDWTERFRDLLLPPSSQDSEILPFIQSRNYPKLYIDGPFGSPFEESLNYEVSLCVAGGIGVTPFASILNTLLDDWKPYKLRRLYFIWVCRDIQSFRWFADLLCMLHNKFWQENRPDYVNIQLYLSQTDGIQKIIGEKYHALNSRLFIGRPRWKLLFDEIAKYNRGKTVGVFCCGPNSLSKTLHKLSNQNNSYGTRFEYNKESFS
# [20] = molecular target: NADPH oxidase 5 (Homo sapiens) (UniProt Q96PH1); test: compounds shifting NOX5 Amplex Red fluorescence – cell-based, HEK293-NOX5, NOX inhibitor project, primary screen (AID 1161); details: HEK293-NOX5, ionomycin, 45 min, higher = more signal
# Sequence of NADPH oxidase 5 (Homo sapiens) (Q96PH1 whole entry, looked up): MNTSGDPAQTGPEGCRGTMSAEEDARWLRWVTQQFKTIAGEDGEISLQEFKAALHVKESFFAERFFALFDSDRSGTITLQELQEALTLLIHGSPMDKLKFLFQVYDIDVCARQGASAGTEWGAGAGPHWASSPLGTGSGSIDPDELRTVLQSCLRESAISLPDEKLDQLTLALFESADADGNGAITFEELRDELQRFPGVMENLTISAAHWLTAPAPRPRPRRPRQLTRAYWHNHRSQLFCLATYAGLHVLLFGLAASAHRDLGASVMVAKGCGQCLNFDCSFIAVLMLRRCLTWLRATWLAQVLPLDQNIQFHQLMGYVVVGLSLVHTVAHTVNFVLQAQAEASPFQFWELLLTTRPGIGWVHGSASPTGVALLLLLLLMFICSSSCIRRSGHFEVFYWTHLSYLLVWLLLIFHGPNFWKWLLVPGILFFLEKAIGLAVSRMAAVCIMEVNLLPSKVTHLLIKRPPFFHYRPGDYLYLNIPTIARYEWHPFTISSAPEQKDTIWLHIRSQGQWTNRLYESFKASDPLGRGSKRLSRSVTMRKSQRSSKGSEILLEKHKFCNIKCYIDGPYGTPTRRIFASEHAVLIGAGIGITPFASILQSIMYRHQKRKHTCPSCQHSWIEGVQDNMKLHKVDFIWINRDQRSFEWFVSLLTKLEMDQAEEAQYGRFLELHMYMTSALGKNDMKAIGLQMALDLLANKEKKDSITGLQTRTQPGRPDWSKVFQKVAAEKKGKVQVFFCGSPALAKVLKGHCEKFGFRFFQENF
Compound,composite z-score [1],z-score [2],z-score [3],z-score [4],z-score [5],composite z-score [6],composite z-score [7],composite z-score (Torsin-1A (Homo sapiens) [8]),composite z-score (Torsin-1A (Homo sapiens) [9]),composite z-score [10],z-score [11],composite z-score [12],z-score [13],z-score [14],z-score [15],z-score [16],z-score [17],z-score [18],z-score [19],z-score [20]
COC(=O)[C@]1(Cc2ccccc2N=[N+]=[N-])N=C(c2ccc(OCCCO)cc2)O[C@@H]1c1ccccc1,0.0416,-5.29 (inactive),-0.566 (inactive),2.59 (inactive),15.8 (active),-0.189,0.125,-0.53,-0.23,-0.148,0.738 (inactive),-0.111,28.2 (active),27.2 (active),1.06 (inactive),7.41 (inactive),0.777,-1.49 (inactive),-0.013 (inactive),-1.12
C=CCNC(=O)[C@H]1[C@@H]2C(=O)O[C@@H](c3ccccc3)[C@@H](c3ccccc3)N2[C@@H](c2ccc(O)cc2)[C@]12C(=O)N(C(=O)OCCOC)c1ccc(C#CC3(O)CCCCCC3)cc12,0.195,-1.07 (inactive),-0.7 (inactive),-0.465 (inactive),-0.804 (inactive),-0.179,0.134,0.187,0.331,0.858,1.91 (inactive),0.0313,0.842 (inactive),0.788 (inactive),0.0365 (inactive),0.222 (inactive),0.281,1.37 (inactive),0.903 (inactive),1.89
COc1cc2c(cc1OC)CN(C(=O)[C@@H]1[C@H]3C(=O)O[C@H](c4ccccc4)[C@H](c4ccccc4)N3[C@H](c3ccc(O)cc3)[C@@]13C(=O)Nc1ccc(C#CCNC(N)=O)cc13)CC2,0.147,0.311 (inactive),0.347 (inactive),0.182 (inactive),0.445 (inactive),0.239,-0.101,-0.0899,-0.0351,0.946,0.108 (inactive),0.231,1.1 (inactive),0.218 (inactive),-0.83 (inactive),-0.0717 (inactive),-0.419,0.842 (inactive),0.157 (inactive),0.432
C[C@]12C(=O)N(CCCO)[C@@H]3C(=O)N(c4ccc(Cl)cc4)CC=CC31O[C@@H]1/C=C\CCCOC(=O)C12 (stereo not given in full),-0.408,0.231 (inactive),0.993 (inactive),-0.212 (inactive),-0.221 (inactive),-1.19,-0.218,-1.88,-1.13,0.399,-0.511 (inactive),-0.0203,1.29 (inactive),0.396 (inactive),-0.423 (inactive),0.211 (inactive),-0.332,1.53 (inactive),0.84 (inactive),2.71
O=C(NCc1ccccc1)[C@]1(Cc2ccccc2)N=C(c2ccc(OCCCO)cc2)O[C@@H]1c1ccccc1,0.53,-4.62 (inactive),-0.621 (inactive),-0.0576 (inactive),-1.02 (inactive),0.621,0.0053,-0.0377,0.621,-0.468,-2.04 (inactive),-0.225,30.1 (active),22.5 (active),0.578 (inactive),2.53 (inactive),-0.397,0.158 (inactive),-0.503 (inactive),-0.855
C=CC[C@]1(C(=O)N2CCOCC2)N=C(c2ccc(OCCCO)cc2)O[C@H]1c1ccccc1CN=[N+]=[N-],0.662,-3.25 (inactive),0.112 (inactive),3.51 (inactive),-0.745 (inactive),1.06,0.455,0.689,1.1,0.871,0.434 (inactive),0.483,27.9 (active),23.1 (active),3.57 (inactive),1.89 (inactive),-0.0698,1.4 (inactive),0.226 (inactive),-1.32
COc1ccc([Si](C)(C)[C@@H]2[C@@H](CC(=O)N(CCO)Cc3ccccc3)O[C@]3(C(=O)N(C)c4c(Br)cc(C)cc43)[C@H]2C)cc1,0.312,-5.28 (inactive),0.336 (inactive),18.2 (active),0.429 (inactive),-0.212,-0.152,0.268,-0.0496,1.91,-1.98 (inactive),-0.103,26.6 (active),14.2 (active),0.233 (inactive),2.09 (inactive),0.336,-1.91 (inactive),-0.00605 (inactive),-1.28
O=C1O[C@H](c2ccccc2)[C@H](c2ccccc2)N2[C@H]1[C@@H](C(=O)N1CCN(c3ncccn3)CC1)[C@]1(C(=O)Nc3ccc(C#CCCO)cc31)[C@H]2c1ccccc1OCCO,0.163,-1.55 (inactive),0.525 (inactive),0.765 (inactive),-0.484 (inactive),0.376,0.0714,0.506,0.686,0.371,0.313 (inactive),-0.012,2.7 (inactive),1.55 (inactive),0.561 (inactive),0.657 (inactive),-0.673,1.45 (inactive),0.492 (inactive),0.333
CC(C)C[C@H]1NC(=O)[C@H](C)NC(=O)[C@@]23C(=O)N[C@@H](Cc4ccccc4)C2[C@H](C)[C@@]2(C)O[C@H]2C3/C=C/C/C=C\CNC1=O (stereo not given in full),-0.0392,0.288 (inactive),0.325 (inactive),2.03 (inactive),-0.0505 (inactive),-0.442,-0.176,-1.09,0.0821,0.366,-1.07 (inactive),-0.774,2.71 (inactive),-0.169 (inactive),0.137 (inactive),0.11 (inactive),0.0246,-0.232 (inactive),0.83 (inactive),-0.234
